The nature of experiment [1]: NCI Yeast Anticancer Drug Screen. Data for the rad50 strain (AID 155).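 Also: 0% = growth of vehicle-only cultures of the same strain.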 Conditions: S. cerevisiae rad50 strain growth inhibition, hits give high values. An outline of the steps: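 Compounds were tested on a yeast strain with an engineered DNA damage repair alteration; the reported value is growth inhibition normalised to vehicle treatment.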
The nature of experiment [2]: NCI Yeast Anticancer Drug Screen. Data for the mec2-1 strain (AID 157). Conditions: S. cerevisiae mec2-1 strain, hits give high values. An outline of the steps:
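Using mec2-1 yeast: add compound, measure growth, express inhibition versus vehicle-treated cultures.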

The nature of experiment [3]: NCI Yeast Anticancer Drug Screen. Data for the sgs1 mgt1 strain (AID 161).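 Also: 0% = growth of cultures given vehicle only.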 Conditions: S. cerevisiae sgs1 mgt1 strain, hits give high values. An outline of the steps:
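Growth of a repair-deficient yeast mutant was monitored after compound treatment and expressed as inhibition relative to vehicle-treated cultures.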

Experiment [4] is described as follows: NCI Yeast Anticancer Drug Screen. Data for the cln2 rad14 strain (AID 165).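 Also: 0% = growth equal to vehicle treated cultures.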 Conditions: S. cerevisiae cln2 rad14 strain, hits give high values. An outline of the steps:
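Yeast strain cln2 rad14, bearing defects in cell cycle control and DNA repair, serves as the test system; values reflect growth inhibition compared with vehicle.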

Experiment [5] in a line: NCI Yeast Anticancer Drug Screen. Data for the bub3 strain (AID 167). The following applies: S. cerevisiae bub3 mutant strain, hits give high values. An outline of the steps: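 Growth of a checkpoint-deficient yeast mutant is measured after compound exposure. Values represent inhibition relative to vehicle.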
Experiment [6] is described as follows: NCI Yeast Anticancer Drug Screen. Data for the mlh1 rad18 strain (AID 175). Conditions: S. cerevisiae mlh1 rad18 strain growth inhibition, hits give high values. An outline of the steps:
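Steps: expose repair-defective yeast to compound; measure growth; express inhibition against vehicle-treated controls.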

The mark [7] stands for this setting: at 5.0 µM (retest, dose inferred, filed as 0.5).
The mark [8] stands for this setting: at 50.0 µM (retest, dose inferred, filed as 5.0).

Compounds without any hit were thinned out: in the full panel of roughly 79,000, 15% have a hit. Unmarked numbers belong to inactive results. Activity calls are given as the source filed them. Rule as the data show it: active = growth inhibition above about 70%; inactive = the rest.

On to `Nc1c(C(=O)O)cccc1[N+](=O)[O-]`, for which the growth inhibition in experiment [1] (setting [7]) is 2%; in experiment [1] (setting [8]), -1%; in experiment [1] (at 50.0 µM) it was -5.1%; in experiment [2] (setting [7]), 1%; in experiment [2] (setting [8]), -2%; in experiment [2] (at 50.0 µM) it was 9.25%. In addition, the growth inhibition in experiment [3] (setting [7]) is -1%; in experiment [3] (setting [8]), -1%; in experiment [3] (at 50.0 µM), -9.1%; in experiment [4] (setting [7]), -1%; in experiment [4] (setting [8]), 3%; in experiment [4] (at 50.0 µM), 23.2%. In addition, the growth inhibition in experiment [5] (setting [7]) was 1%; in experiment [5] (setting [8]), 0%; in experiment [5] (at 50.0 µM), -2.1%; in experiment [6] (setting [7]), 1%; in experiment [6] (setting [8]), 3%; in experiment [6] (at 50.0 µM) it was -5.05%.
As for `Cc1c(N=Nc2ccc(Br)cc2)c(-c2ccccc2)nn1C(=S)S`, the growth inhibition in experiment [1] (setting [7]) was -1%; in experiment [1] (setting [8]), 20%; in experiment [1] (at 50.0 µM), 88.7% (active); in experiment [2] (setting [7]), 2%; in experiment [2] (setting [8]), 26%; in experiment [2] (at 50.0 µM), 88% (active). Further, the growth inhibition was 3% in experiment [3] (setting [7]); 45% in experiment [3] (setting [8]); 90.5% (active) in experiment [3] (at 50.0 µM); 4% in experiment [4] (setting [7]); 34% in experiment [4] (setting [8]); 51.5% in experiment [4] (at 50.0 µM). For the same compound, the growth inhibition in experiment [5] (setting [7]) is 3%; in experiment [5] (setting [8]) it was 74% (active); in experiment [5] (at 50.0 µM), 86.6% (active); in experiment [6] (setting [7]) it was 1%; in experiment [6] (setting [8]), 31%; in experiment [6] (at 50.0 µM) it was 92.7% (active).
Take `Cc1cc(Cc2cccc(Cl)c2)ccc1O`: the growth inhibition in experiment [1] (setting [7]) was -8%; in experiment [1] (setting [8]) it was 99% (active); in experiment [1] (at 50.0 µM) it was 99.5% (active); in experiment [2] (setting [7]), -34%; in experiment [2] (setting [8]), 99% (active); in experiment [2] (at 50.0 µM), 99.7% (active). In addition, the growth inhibition in experiment [3] (setting [7]) is -2%; in experiment [3] (setting [8]), 99% (active); in experiment [3] (at 50.0 µM), 99.3% (active); in experiment [4] (setting [7]) it was -21%; in experiment [4] (setting [8]), 99% (active); in experiment [4] (at 50.0 µM), 99.4% (active). The growth inhibition in experiment [5] (setting [7]) was -20%; in experiment [5] (setting [8]), 99% (active); in experiment [5] (at 50.0 µM), 99.6% (active); in experiment [6] (setting [7]) it was -8%; in experiment [6] (setting [8]) it was 99% (active); in experiment [6] (at 50.0 µM), 99.5% (active).
Regarding `O=S1(=O)c2ccccc2C(=NO)c2ccccc21`, the growth inhibition in experiment [1] (setting [7]) was -5%; in experiment [1] (setting [8]) it was -9%; in experiment [1] (at 50.0 µM) it was -7.95%; in experiment [2] (setting [7]) it was -3%; in experiment [2] (setting [8]) it was -26%; in experiment [2] (at 50.0 µM), 13.2%. In addition, the growth inhibition was -7% in experiment [3] (setting [7]); -21% in experiment [3] (setting [8]); -15.4% in experiment [3] (at 50.0 µM); 3% in experiment [4] (setting [7]); 0% in experiment [4] (setting [8]); 66% in experiment [4] (at 50.0 µM). Also, the growth inhibition in experiment [5] (setting [7]) is -1%; in experiment [5] (setting [8]), -17%; in experiment [5] (at 50.0 µM), 7.7%; in experiment [6] (setting [7]), -3%; in experiment [6] (setting [8]), -21%; in experiment [6] (at 50.0 µM) it was -3.55%.
Consider `c1ccc(CCC2=Nc3ccccc3CO2)cc1`, for which the growth inhibition in experiment [1] (setting [7]) was -160%; in experiment [1] (setting [8]) it was -155%; in experiment [1] (at 50.0 µM), 7.75%; in experiment [2] (setting [7]) it was -48%; in experiment [2] (setting [8]), -56%; in experiment [2] (at 50.0 µM), -6.5%. The growth inhibition in experiment [3] (setting [7]) was -64%; in experiment [3] (setting [8]) it was -63%; in experiment [3] (at 50.0 µM), 12.2%; in experiment [4] (setting [7]), -67%; in experiment [4] (setting [8]) it was -87%; in experiment [4] (at 50.0 µM) it was 13.3%. In addition, the growth inhibition is -68% in experiment [5] (setting [7]); -69% in experiment [5] (setting [8]); -18.7% in experiment [5] (at 50.0 µM); -126% in experiment [6] (setting [7]); -124% in experiment [6] (setting [8]); -8.4% in experiment [6] (at 50.0 µM).
In the case of `CCOc1ccccc1NC1=C(Cl)C(=O)c2ccccc2C1=O`, the growth inhibition is 99% (active) in experiment [1] (setting [7]); 97% (active) in experiment [1] (setting [8]); 23.9% in experiment [1] (at 50.0 µM); 99% (active) in experiment [2] (setting [7]); 98% (active) in experiment [2] (setting [8]); 97.9% (active) in experiment [2] (at 50.0 µM). Further, the growth inhibition was 100% (active) in experiment [3] (setting [7]); 98% (active) in experiment [3] (setting [8]); 98% (active) in experiment [3] (at 50.0 µM); 99% (active) in experiment [4] (setting [7]); 98% (active) in experiment [4] (setting [8]); 97% (active) in experiment [4] (at 50.0 µM). In addition, the growth inhibition in experiment [5] (setting [7]) was 99% (active); in experiment [5] (setting [8]), 97% (active); in experiment [5] (at 50.0 µM) it was 97.8% (active); in experiment [6] (setting [7]), 99% (active); in experiment [6] (setting [8]), 97% (active); in experiment [6] (at 50.0 µM) it was 96.1% (active).
As to `Clc1ccc(C2=C(c3ccccc3)C(c3ccc(Cl)cc3)N3C(=N[C@H]4CCCC[C@@H]43)N2)cc1` (some centres not stated), the growth inhibition in experiment [1] (setting [7]) was 4%; in experiment [1] (setting [8]), 15%; in experiment [1] (at 50.0 µM) it was 88.2% (active); in experiment [2] (setting [7]) it was 9%; in experiment [2] (setting [8]) it was 7%; in experiment [2] (at 50.0 µM), 88.4% (active). Further, the growth inhibition was -14% in experiment [3] (setting [7]); -27% in experiment [3] (setting [8]); 89.3% (active) in experiment [3] (at 50.0 µM); -1% in experiment [4] (setting [7]); -5% in experiment [4] (setting [8]); 90% (active) in experiment [4] (at 50.0 µM). The growth inhibition in experiment [5] (setting [7]) was -1%; in experiment [5] (setting [8]), -1%; in experiment [5] (at 50.0 µM) it was 87.7% (active); in experiment [6] (setting [7]) it was 7%; in experiment [6] (setting [8]), 7%; in experiment [6] (at 50.0 µM), 91.5% (active).
For `C=Cc1cc(=O)oc2cc(OC)ccc12`, the growth inhibition in experiment [1] (setting [7]) is 20%; in experiment [1] (setting [8]), 98% (active); in experiment [1] (at 50.0 µM) it was 71.4% (active); in experiment [2] (setting [7]), 22%; in experiment [2] (setting [8]) it was 99% (active); in experiment [2] (at 50.0 µM) it was 86.2% (active). Besides, the growth inhibition in experiment [3] (setting [7]) was 22%; in experiment [3] (setting [8]), 98% (active); in experiment [3] (at 50.0 µM), 61.2%; in experiment [4] (setting [7]), 14%; in experiment [4] (setting [8]) it was 99% (active); in experiment [4] (at 50.0 µM), 72.2% (active). Moreover, the growth inhibition was 14% in experiment [5] (setting [7]); 98% (active) in experiment [5] (setting [8]); 93.2% (active) in experiment [5] (at 50.0 µM); 30% in experiment [6] (setting [7]); 98% (active) in experiment [6] (setting [8]); 93.8% (active) in experiment [6] (at 50.0 µM).
With `C/C(=N\NC(=S)N1CCC(C)CC1)c1cccc2cccnc12`, the growth inhibition in experiment [1] (setting [7]) was -5%; in experiment [1] (setting [8]), 98% (active); in experiment [1] (at 50.0 µM), 62.6%; in experiment [2] (setting [7]) it was -9%; in experiment [2] (setting [8]) it was 98% (active); in experiment [2] (at 50.0 µM), -6.1%. Besides, the growth inhibition in experiment [3] (setting [7]) was 0%; in experiment [3] (setting [8]), 98% (active); in experiment [3] (at 50.0 µM), 83.2% (active); in experiment [4] (setting [7]), -10%; in experiment [4] (setting [8]), 98% (active); in experiment [4] (at 50.0 µM), 14.2%. Further, the growth inhibition in experiment [5] (setting [7]) is 2%; in experiment [5] (setting [8]) it was 98% (active); in experiment [5] (at 50.0 µM), 6.05%; in experiment [6] (setting [7]), -8%; in experiment [6] (setting [8]), 99% (active); in experiment [6] (at 50.0 µM), 6.35%.

The record behind these values is PubChem BioAssay (NCI).
